Screens (PubChem BioAssay)
HPGD inh – qHTS Assay for Inhibitors of HPGD (15-Hydroxyprostaglandin Dehydrogenase); AID 894, 2007; 15-hydroxyprostaglandin dehydrogenase [NAD(+)] (Homo sapiens), P15428; purified HPGD, NADH fluorescence kinetic, PGE2 substrate; 4.3% of 150,000 active; Potency, µM, hits mostly inhibitors
Target sequence (P15428 whole entry, looked up): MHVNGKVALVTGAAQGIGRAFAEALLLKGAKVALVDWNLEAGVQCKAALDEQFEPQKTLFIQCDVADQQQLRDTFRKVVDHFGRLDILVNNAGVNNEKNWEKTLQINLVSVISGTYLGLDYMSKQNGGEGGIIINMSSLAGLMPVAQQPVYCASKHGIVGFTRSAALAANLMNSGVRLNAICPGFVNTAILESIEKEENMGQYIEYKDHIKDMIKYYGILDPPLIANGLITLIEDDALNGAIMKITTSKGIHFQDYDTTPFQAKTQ
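NADH formation kinetics: reaction with 30 uM PGE2 and 1 mM NAD+ (final), 20 nM enzyme, Tris-HCl pH 8 with Tween 20, after 15 min compound preincubation at room temperature. Fluorescence change, last versus first of five reads.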
IMPase inh – qHTS Assay for Identifying the Cell-Membrane Permeable IMPase Inhibitors; Inositol monophosphatase 1 (Rattus norvegicus), P97697; inhibition (IP1 accumulation), % at 46.1 µM; CHO-M1 cells, IP1 accumulation, HTRF TR-FRET ratio; AID 901, 2007; 120,000 tested, under 10 active; active = well fitted curve in the direction sought with a large enough effect in the signal ratio, not every such curve was filed as active; inconclusive = small, poorly fitted or top-dose-only effect, or a change in a side signal; inactive = no such curve, though single readings can be large or run the other way; the % refers to the signal ratio;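 also: cells stimulated with carbachol in lithium chloride buffer; higher means more IMPase inhibition seen as more IP1 and lower FRET ratio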
Target sequence (P97697 whole entry, looked up): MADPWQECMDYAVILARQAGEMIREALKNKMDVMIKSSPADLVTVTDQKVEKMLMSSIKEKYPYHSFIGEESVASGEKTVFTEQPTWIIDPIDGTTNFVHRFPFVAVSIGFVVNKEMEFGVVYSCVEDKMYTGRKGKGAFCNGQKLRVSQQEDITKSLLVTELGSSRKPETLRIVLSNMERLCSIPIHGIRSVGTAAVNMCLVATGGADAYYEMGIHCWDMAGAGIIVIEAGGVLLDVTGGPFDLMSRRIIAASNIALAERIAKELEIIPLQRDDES
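In this qHTS, compounds (final up to 46 uM) act on CHO-M1 cells that are then activated through the M1 receptor with carbachol, in pH 7.4 buffer containing 50 mM LiCl, for 30 min. IP1 accumulation is quantified by the IP-One immunoassay.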
ALDH1A1 inh – qHTS Assay for Inhibitors of Aldehyde Dehydrogenase 1 (ALDH1A1); 7.3% of 220,000 active; Potency, µM (top dose mostly 75.3 µM), actives largely listed as inhibitors; Purified ALDH1A1, NADH fluorescence, propionaldehyde substrate; Aldehyde dehydrogenase 1A1 (Homo sapiens), P00352
Of the large screens only hits and unclear results are named; the others gave an inactive call. Compounds with a hit are over-represented: about 9% of the library has one in this group of screens. Unless noted, calls follow the shape of the dose curve; as a rule, active = well fitted inhibition curve with a large enough effect (not every such curve was filed as active); inconclusive = small, poorly fitted or top-dose-only effect, or another doubt; inactive = no such curve, though single readings can be large or run the other way.

CSc1ccc(/C=N/N2CCN(C)CC2)cc1	none (no result: HPGD inh, IMPase inh)
O=C(O)Cn1cc(/C=C/[N+](=O)[O-])c2ccccc21	none (no result: HPGD inh, IMPase inh)
C=CCC(C)(NCc1ccccc1)C(=O)OCC (stereo not given)	none (no result: IMPase inh)
Cc1cc(C2=NNC(=NC3CC3)SC2)c(C)n1-c1ccccc1	ALDH1A1 inh 3.55µM
Cc1ccc(S(=O)(=O)N2CCOCC2)cc1NC(=O)CN1CCN(c2ccc(O)cc2)CC1	ALDH1A1 inh inconclusive (no result: IMPase inh)
Cc1cccc(N2C(N)=NC(N)=NC23CCCCC3)c1	none
Cc1onc(-c2ccccc2Cl)c1C(=O)N1C=CC(C(F)(F)Cl)=NCC1	ALDH1A1 inh inconclusive
COc1cccc(N2CCN(C(=O)CN(C)S(=O)(=O)c3ccc4c(c3)CCC(=O)N4)CC2)c1	ALDH1A1 inh inconclusive
COCCn1nnnc1C(c1cccs1)N1CCCC(C)C1 (stereo not given)	ALDH1A1 inh 11.2µM (no result: HPGD inh, IMPase inh)
CC(C)C[C@@H](CC(=O)N[C@H](CC(=O)N[C@@H]1CCNC[C@H]1C(=O)N[C@H](CC(=O)N[C@@H](CCC(=O)O)CC(=O)O)Cc1c[nH]c2ccccc12)C(C)C)NC(=O)[C@@H]1CCCC[C@H]1N	none (no result: IMPase inh)
COc1ccc(C(=O)O)cc1S(=O)(=O)Nc1ccc(C)cc1	none (no result: HPGD inh, IMPase inh)
COc1cc(/C=C(/C#N)C(=O)NCCc2c[nH]c3ccccc23)ccc1OCc1ccccc1F	none
COc1cc(OC)cc(-c2nc3ccccc3c(=O)n2OC(=O)c2ccc(C)c(C)c2)c1	none (no result: IMPase inh)
COc1cc(NC(=O)COC(=O)CNC(=O)c2ccc(C)cc2)c(C)cc1[N+](=O)[O-]	none
COc1ccc(N=C2C(=O)Nc3ccccc32)cc1	ALDH1A1 inh inconclusive
CCOC(=O)N1CCN(C(=O)CSc2ccc3nnc(CCNC(=O)c4ccc(OC)cc4)n3n2)CC1	ALDH1A1 inh 7.94µM (no result: HPGD inh, IMPase inh)
O=C(COC(=O)c1cccc(C(F)(F)F)c1)NCc1ccc(Cl)cc1	HPGD inh 14µM (no result: IMPase inh)
N#CCSc1nc2cc(C(=O)N3CCC(C(N)=O)CC3)ccc2c2nc3ccccc3n12	ALDH1A1 inh 28.2µM
CCC(=O)N=c1n(C)c2ccccc2n1CCOc1ccccc1	ALDH1A1 inh 5µM (no result: IMPase inh)
CCN(CC)S(=O)(=O)c1ccc(N2CCOCC2)c(NC(=O)c2cccc(C#N)c2)c1	none (no result: HPGD inh, IMPase inh)
CCN(CC)c1cccc(O)c1	ALDH1A1 inh inconclusive (no result: IMPase inh)
Nc1sc2c(c1C(=O)NC1CCS(=O)(=O)C1)CCC2 (stereo not given)	ALDH1A1 inh inconclusive
Cc1ccc(/C=c2\s/c(=C(/C#N)C(=O)N3CCCC3)n(Cc3ccco3)c2=O)s1	HPGD inh inconclusive, ALDH1A1 inh 3.5µM
CCCc1cc(C(=O)Nc2ccc(F)cc2F)no1	none
CCCOc1ccc(OCCN2CCCC(C)C2)cc1 (stereo not given)	ALDH1A1 inh inconclusive (no result: IMPase inh)
COC(=O)COc1ccccc1/C=C1/NC(=O)NC1=O	none (no result: IMPase inh)
Cc1cc(C)c2nc(SCC(=O)NCCN3C(=O)CSC3=O)cc(C)c2c1	none (no result: HPGD inh)
CCOC(=O)c1c(NC(=O)C(F)(OC)C(F)(F)F)sc2c1CCN(C)C2 (stereo not given)	ALDH1A1 inh inconclusive
COc1ccc(-c2oc3c(CC=C(C)C)c(O[C@H]4OC(CO)C(O)C(O)C4O)cc(O)c3c(=O)c2O[C@@H]2OC(C)C(O)C(O)C2O)cc1 (stereo not given in full)	none (no result: IMPase inh)
CCc1nnc(NS(=O)(=O)c2ccc(NC(=S)NC(=O)c3ccc(OC)cc3)cc2)s1	HPGD inh inconclusive, ALDH1A1 inh 17.8µM
O=C(NNC(=S)NCc1ccccc1)c1ccccc1OC(F)F	none (no result: IMPase inh)
COc1cc(NC(=S)N2CCN(C(c3ccccc3)c3ccccc3)CC2)cc(OC)c1	none
CCOC(=O)C1C(=O)C=C(c2cccc(NS(C)(=O)=O)c2)CC1c1ccco1 (stereo not given)	ALDH1A1 inh 20µM
COc1cccc(CC(=S)N2CCOCC2)c1	none (no result: IMPase inh)
Cn1c(SCc2cnc(-c3ccccc3)s2)nnc1C1COc2ccccc2O1 (stereo not given)	HPGD inh 25µM, ALDH1A1 inh 13µM
O=C(NC1CCCCCC1)c1cccs1	HPGD inh 25µM, ALDH1A1 inh inconclusive
O=C(N/N=C/c1cccc([N+](=O)[O-])c1)C1CC(=O)N(c2ccc(F)cc2)C1 (stereo not given)	none
CCN1CCc2c(sc(NC(=S)NC(=O)c3ccco3)c2C(N)=O)C1	ALDH1A1 inh 7.9µM (no result: HPGD inh, IMPase inh)
NC(=O)CSc1cn(Cc2ccc(F)cc2)c2ccccc12	none (no result: HPGD inh, IMPase inh)
COc1ccc(OC)c(N2C(N)=NC(N)=NC23CCCC3)c1	ALDH1A1 inh 22µM (no result: HPGD inh)
Cc1cc(C)cc(NC(N)=S)c1	none (no result: HPGD inh)
COc1ccccc1NC(CC(=O)c1ccccc1)C(=O)OCC(=O)c1ccc(C)cc1 (stereo not given)	ALDH1A1 inh 10µM
O=C1NN=C(CSc2n[nH]c(=S)s2)CS1	ALDH1A1 inh 3.5µM (no result: HPGD inh, IMPase inh)
O=C(CN1CCc2ccccc2C1)N1CCN(S(=O)(=O)c2ccccc2)CC1	ALDH1A1 inh inconclusive
COC(=O)c1cc2nc(-c3ccc(OC)c(OC)c3)cc(C(F)(F)F)n2n1	none
N=C1C(c2ccccc2)=C(O)CN1c1cccc(S(=O)(=O)Nc2cccc(C(F)(F)F)c2)c1	none (no result: IMPase inh)
COc1ccc(C(=O)NNC(=O)Cc2ccc([N+](=O)[O-])cc2)cc1	ALDH1A1 inh inconclusive (no result: IMPase inh)
COc1ccc2[nH]cc(CCNc3nc(-c4ccccc4OC)nc4ccccc34)c2c1	none (no result: HPGD inh, IMPase inh)
COC(=O)c1sccc1NC(=O)c1cccnc1	HPGD inh 28µM
COc1ccccc1NC(=O)CSc1nnnn1-c1ccc(C)cc1	IMPase inh inconclusive
CCOC(=O)c1c(/N=C/C2C(=O)CCCC2=O)sc2c1CCCC2	ALDH1A1 inh 16µM (no result: HPGD inh, IMPase inh)
COc1ccccc1CNC(=O)C1CCN(C(=O)NC2CCCCC2)CC1	none (no result: HPGD inh, IMPase inh)
COc1cc(/C=N/NC(=O)c2cnccn2)cc(OC)c1OC	none
COc1ccc(C(=O)Nc2ccc3c(c2)nc2n3CCSC2)cc1	HPGD inh inconclusive, ALDH1A1 inh inconclusive
COc1cc(NC2c3ccccc3C(=O)N2Cc2ccc3c(c2)OCO3)cc(OC)c1OC (stereo not given)	none
CC(=O)NCCNc1ncncc1-c1ccccc1C	none (no result: HPGD inh, IMPase inh)
CCOC(=O)N/N=C1/C[C@@H](O)[C@@H](O)[C@@H]2[C@@H]3C(=O)N(C(C)(C)C)C(=O)[C@H]3CC[C@H]12	none (no result: HPGD inh, IMPase inh)
COC(=O)c1c(C)oc(C)c1S(=O)(=O)N(C)C1CCCCC1	none (no result: HPGD inh, IMPase inh)
CC#CC(=O)N1CCC(CCc2ccccc2)(C(=O)OCC)CC1	none (no result: HPGD inh, IMPase inh)
COc1ccc(NC(=O)CS(=O)CC(=O)NC2CCCc3ccccc32)cc1 (stereo not given)	none
c1ccc2c(c1)nnn2Cc1nnc2sc(-c3ccc4c(c3)OCCO4)nn12	HPGD inh inconclusive, ALDH1A1 inh inconclusive
COc1ccc(C(=O)NN2C(=O)C3C4C=CC(O4)C3C2=O)cc1 (stereo not given)	ALDH1A1 inh 7.9µM
